# Test results published in PubChem BioAssay (NCI).
# Compounds without any hit were thinned out: in the full panel of roughly 83,000, 20% have a hit.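 Percent growth is the endpoint: 0 to 100 indicates growth inhibition (40 means 60% inhibition), 0 means no net growth, and negative values indicate cell death.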 A number with no mark means an inactive call. Active and inactive are the calls of the source. The calls were made as follows: active = growth percent below 10; inactive = the rest.
# Tested on: HT29 colon
# Assay: NCI-60 one-dose screen, 48 h (100 = growth as untreated, 0 = no growth, -100 = all killed)
# Settings: 10 µM unless noted
row,SMILES,growth
1,COc1cc(-c2nn(-c3cccc(NC(=O)Nc4cc(C(F)(F)F)cc(C(F)(F)F)c4)c3)cc2-c2ccncc2)ccc1Cl,-41.2% (active)
2,CCOC(=O)NNC(=S)Nc1ccccc1,105%
3,N#Cc1c(-c2ccccc2)nc(SCC(=O)N2CCN(c3ccccc3)CC2)[nH]c1=O,117%
4,C=C1c2nc3ccccc3n2C=C(c2ccc(Cl)cc2)N1Cc1ccccc1,77.4%
5,Cc1cc(C(C)(C)C)ccc1S,97.5%
6,O=C(Nc1ccncc1)C(=O)c1cn(S(=O)(=O)c2ccc(Br)cc2)c2ccccc12,11.6%
7,O=C(/C=C/c1cc(-c2ccc3c(c2)OCO3)n[nH]1)c1ccc2c(c1)OCO2,100%
8,CCN(CC)c1ccc(CNc2ccnc3ccccc23)cc1,24.8%
9,COc1cccc(-c2cc3c(O)cc(C#N)cc3[nH]2)c1,94.6%
10,C=C(C)[C@@H]1CC[C@]2(C(=O)N3CCNCC3)CC[C@]3(C)[C@H](CC[C@@H]4[C@@]5(C)C/C(=C/c6ccncc6)C(=O)C(C)(C)[C@@H]5CC[C@]43C)[C@@H]12,109%
11,Fc1ccccc1-c1nc(-c2nc3cc(Cl)c(Cl)cc3[nH]2)c2ccccn12,70.8%
12,O=[N+]([O-])c1cc(Cl)c2[nH]c3c(Cl)cc([N+](=O)[O-])cc3c2c1,-38.3% (active)
13,COc1cc(-c2nn(C(=O)NS(=O)(=O)c3ccccc3)cc2-c2ccncc2)ccc1Cl,53.9%
14,COc1cc(NCCCCCN)c2ncccc2c1,118%
15,NC(=N\N=C/c1ccc(O)cc1)/C(N)=N\N=C/c1ccc(O)cc1,105%
16,O=C(/C=C/c1ccccc1)c1cccc(O)c1,32.3%
17,O=C(O)COc1ccc(-c2cssc2=S)cc1,87.5%
18,c1ccc(-c2nnc(-c3ccccn3)s2)nc1,104%
19,CC(C)CC1NC(C)(C)CO1 (configuration not stated),97.5%
20,CC(C)(C)N1CCC1C(N)=O (configuration not stated),109%
21,COc1ccc(-c2cnnn2-c2nonc2-n2cccc2)cc1OC,12.3%
22,O=C(O)C1CCCCN1c1nc(Cl)nc(Cl)n1 (configuration not stated),106%
23,CCCCN(CCCC)C(=N)c1ccnc2ccccc12,89.1%
24,O=S(=O)(NCCNc1nccc(-c2c(-c3cccc(O)c3)nc3sccn23)n1)c1ccc(F)cc1,38.3%
25,COc1cc(-c2nn(-c3cccc(NC(=O)c4cccc(C(F)(F)F)c4)c3)cc2-c2ccncc2)ccc1Cl,-12.1% (active)
26,Cn1cnc2c(N3CCN(C(=O)OCc4ccc5c(Cl)cc(Cl)c(O)c5n4)CC3)nc(Cl)nc21,113%
27,COc1ccc(-c2c(N)n[nH]c2-c2cc(OC)c3c(c2)OCCO3)cc1,29.7%
28,CCOC(=O)c1ccc2c(c1)c1c(C)c3cccnc3c(C)c1n2C,47.4%
29,Cc1nc2ncccc2nc1Nc1ccc(S(=O)(=O)Nc2ccccn2)cc1,121%
30,COc1ccc(C2=C(c3cc(OC)c(OC)c(OC)c3)C(=O)CC2)cc1,-5.43% (active)

# Tested on: SNB-75 CNS
# Assay: as above
# Settings: 10 µM
row,SMILES,growth
1,COc1ccc(C(=O)c2cc(OC)c3c(c2)OCO3)cc1O,30.6%
2,CCOC(=O)C1=C(C)NC(C)=C(C(=O)OCC)C1(C)C,87.3%
3,COc1ccc(CNCCCN2C(=O)c3ccc4c5c(ccc(c35)C2=O)C(=O)N(CCCNCCCCNCCCN)C4=O)c(OC)c1OC,-26.8% (active)
4,NNc1cccc(/C=C/c2ccccc2)cc1=O,81.3%
5,CCCOC(=O)n1cccc1,75.4%
6,Cc1ccc(Cc2c(C=O)nc(N)[nH]c2=O)c2ccccc12,93%

# Tested on: SNB-19 CNS
# Assay: as above
# Settings: 10 µM unless noted
row,SMILES,growth
1,COc1cc(-c2nn(-c3cccc(NC(=O)Nc4cc(C(F)(F)F)cc(C(F)(F)F)c4)c3)cc2-c2ccncc2)ccc1Cl,6.55% (active)
2,COc1ccc(C(=O)c2cc(OC)c3c(c2)OCO3)cc1O,41%
3,CCOC(=O)NNC(=S)Nc1ccccc1,97.9%
4,N#Cc1c(-c2ccccc2)nc(SCC(=O)N2CCN(c3ccccc3)CC2)[nH]c1=O,99.9%
5,C=C1c2nc3ccccc3n2C=C(c2ccc(Cl)cc2)N1Cc1ccccc1,85.3%
6,Cc1cc(C(C)(C)C)ccc1S,105%
7,CCOC(=O)C1=C(C)NC(C)=C(C(=O)OCC)C1(C)C,98.1%
8,COc1ccc(CNCCCN2C(=O)c3ccc4c5c(ccc(c35)C2=O)C(=O)N(CCCNCCCCNCCCN)C4=O)c(OC)c1OC,28%
9,NNc1cccc(/C=C/c2ccccc2)cc1=O,67.7%
10,O=C(Nc1ccncc1)C(=O)c1cn(S(=O)(=O)c2ccc(Br)cc2)c2ccccc12,64.6%
11,O=C(/C=C/c1cc(-c2ccc3c(c2)OCO3)n[nH]1)c1ccc2c(c1)OCO2,72%
12,CCCOC(=O)n1cccc1,100%
13,COc1cccc(-c2cc3c(O)cc(C#N)cc3[nH]2)c1,93.1%
14,C=C(C)[C@@H]1CC[C@]2(C(=O)N3CCNCC3)CC[C@]3(C)[C@H](CC[C@@H]4[C@@]5(C)C/C(=C/c6ccncc6)C(=O)C(C)(C)[C@@H]5CC[C@]43C)[C@@H]12,99.5%
15,Fc1ccccc1-c1nc(-c2nc3cc(Cl)c(Cl)cc3[nH]2)c2ccccn12,93.1%
16,O=[N+]([O-])c1cc(Cl)c2[nH]c3c(Cl)cc([N+](=O)[O-])cc3c2c1,15.9%
17,COc1cc(-c2nn(C(=O)NS(=O)(=O)c3ccccc3)cc2-c2ccncc2)ccc1Cl,95.3%
18,NC(=N\N=C/c1ccc(O)cc1)/C(N)=N\N=C/c1ccc(O)cc1,92.7%

row,SMILES,growth
1,Cn1c(=O)c2[nH]c(C3CC=CCC3)nc2n(C)c1=O (configuration not stated),100%
2,C=C[C@@H]1C[C@H](O)Cc2cc(F)ccc2N1,104%
3,O=C(O)Cc1cccc(=O)c(O)c1C(=O)O,105%
4,O=C(O)COc1ccc(-c2cssc2=S)cc1,105%
5,c1ccc(-c2nnc(-c3ccccn3)s2)nc1,97.9%
6,CC(C)CC1NC(C)(C)CO1 (configuration not stated),115%
7,CC(C)(C)N1CCC1C(N)=O (configuration not stated),99.4%
8,COc1ccc(-c2cnnn2-c2nonc2-n2cccc2)cc1OC,84.2%
9,O=C(O)C1CCCCN1c1nc(Cl)nc(Cl)n1 (configuration not stated),102%
10,CCCCN(CCCC)C(=N)c1ccnc2ccccc12,115%
11,O=S(=O)(NCCNc1nccc(-c2c(-c3cccc(O)c3)nc3sccn23)n1)c1ccc(F)cc1,111%
12,COc1cc(-c2nn(-c3cccc(NC(=O)c4cccc(C(F)(F)F)c4)c3)cc2-c2ccncc2)ccc1Cl,47.3%
13,Cc1ccc(Cc2c(C=O)nc(N)[nH]c2=O)c2ccccc12,98.5%
14,Cn1cnc2c(N3CCN(C(=O)OCc4ccc5c(Cl)cc(Cl)c(O)c5n4)CC3)nc(Cl)nc21,60.3%
15,COc1ccc(-c2c(N)n[nH]c2-c2cc(OC)c3c(c2)OCCO3)cc1,84.9%
16,CCOC(=O)c1ccc2c(c1)c1c(C)c3cccnc3c(C)c1n2C,56.4%
17,Cc1nc2ncccc2nc1Nc1ccc(S(=O)(=O)Nc2ccccn2)cc1,88.5%
18,COc1ccc(C2=C(c3cc(OC)c(OC)c(OC)c3)C(=O)CC2)cc1,35.1%
